In PubChem BioAssay AID624300 (Southern Research Specialized Biocontainment Screening …, 2012):
In all, about 2,400 compounds went through this assay and about 360 (15%) were called active.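 Rule for the calls: active = viability falls under 70% at one or more tested concentrations, taken as toxicity; inactive = viability stays over 70% at every dose.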 These entries were drawn from the full list. Measured potencies and affinities stand elsewhere.

assay: HeLa cell cytotoxicity, dose response, cytotoxicity control for MgcRacGAP inhibitor project (AID 624300); conditions: CellTiter-Glo luminescence, 24 h; series mostly up to 100 µM

Structure (SMILES)	outcome
COc1cc(/C=N/NC(=O)c2cn(-c3cccc(C)n3)cn2)ccc1O	inactive
COc1cc([C@H]2OC[C@H]3[C@@H]2CO[C@H]3c2ccc(O)c(OC)c2)ccc1O	inactive
O=C(CN1CCN(c2ccc(O)cc2)CC1)N(C1CC1)C1CCS(=O)(=O)C1 (stereo not given)	inactive
N#C/C(=C/c1ccc(O)c(O)c1)C(=O)NCc1ccc(Cl)cc1	inactive
C=CCc1ccc(OCCOCCNCCCC)c(OC)c1	inactive
COc1ccc(CNCC(=O)Nc2cc(OC)cc(OC)c2)cc1	inactive
COc1ccc(NC2CCCN(C(=O)c3ccc4[nH]c(C)c(C)c4c3)C2)cc1 (stereo not given)	inactive
Cc1ccc(NC(=O)CCC(=O)N/N=C/c2ccc(O)cc2O)cc1	inactive
Cc1ccc(O)c(N=Cc2sc3ccccc3c2Cl)c1	inactive
C=CCc1cccc(C=Nc2cc(Br)ccc2O)c1O	inactive
Cc1cccc(C=Nc2ccc3c4c(cccc24)CC3)c1O	inactive
Cc1ccc(O)c(N=Cc2cc(Cc3ccccc3)cc([N+](=O)[O-])c2O)c1	inactive
O=C(CN1CCN(c2ccccn2)CC1)Nc1ccc(F)cc1	inactive
CCOc1cc(C=NNC(=O)c2cccc(S(=O)(=O)N3CCCC3)c2)ccc1O	inactive
COCCCNC(=O)/C(C#N)=C/c1c(N2CCN(c3ccc(OC)cc3)CC2)nc2c(C)cccn2c1=O	inactive
O=C(c1ccco1)N1CCN(Cc2cccc([N+](=O)[O-])c2)CC1	inactive
COc1cc(/C=N/N(C)c2ccccc2)ccc1O	inactive
COc1cc(OC)c(OC)cc1/C=N/N(C)c1ccccc1	inactive
COc1ccc(Cn2c(O)c(/C=N/NC(=O)c3cccnc3)c3ccccc3c2=O)cc1	inactive
CCOC(=O)c1[nH]c2ccccc2c1NC(=S)Nc1ccccc1C	inactive
CCN(CC)S(=O)(=O)c1ccc(C)c(NC(=O)CN2CCN(C)CC2)c1	inactive
Oc1ccc(/C=N/Nc2nc(N3CCCC3)nc(N3CCCC3)n2)cc1O	inactive
Cc1nc(Cl)cc(N/N=C/c2ccc(O)cc2O)n1	inactive
Oc1ccc(/C=N/Nc2cc(N3CCOCC3)nc(N3CCOCC3)n2)cc1	inactive

Structure (SMILES)	outcome
Oc1ccc(/C=N/Nc2cccc(Cl)n2)c(O)c1	inactive
CCOc1cc(/C=N/n2cnnc2)ccc1O	inactive
CC1CCC/C(=C\Nc2ccc(O)cc2)C1=O (stereo not given)	inactive
CCOCCCNC(=O)CN1CCN(c2ccc(F)cc2)CC1	inactive
CC(C)=C(NC(=O)c1ccccc1)C(=O)N/N=C/c1ccc(O)cc1	inactive
O=C(NN=Cc1ccc(O)cc1)c1ccccc1NS(=O)(=O)c1cccs1	inactive
C=CCc1cc(Cl)ccc1OCCNCCN1CCOCC1	inactive
CCCS(=O)(=O)N1CCN(C2Cc3ccccc3C2)CC1	inactive
C=CCOC(=O)c1cc(-c2ccc(/C=C3\C(=O)NC(=O)C(C#N)=C3C)o2)ccc1Cl	inactive
CCN1CCN(CC(=O)Nc2cc(C(F)(F)F)ccc2OCCOC)CC1	inactive
COCCNC(=O)Cn1cc(/C=N/NC(=O)c2ccc(Oc3ccc(O)cc3)cc2)c2ccccc21	inactive
CCOc1cc(/C=N/n2c(C)nnc2C)ccc1O	inactive
CCOc1cc(-c2nc3ccccc3s2)ccc1O	inactive
NCC[C@H](O)C(=O)N[C@@H]1C[C@H](N)[C@@H](O[C@H]2O[C@H](CN)[C@@H](O)[C@H](O)[C@H]2O)[C@H](O)[C@H]1O[C@H]1O[C@H](CO)[C@@H](O)[C@H](N)[C@H]1O	inactive
CSCc1ccc(C(=O)N2CCCC(Nc3ccc4c(c3)OCCO4)C2)o1 (stereo not given)	inactive
Cc1ccccc1N1C(S)=C(C#N)C(=O)NC12CCCCC2	inactive
C/C(=N\Nc1cccc2cccnc12)c1ccc[nH]1	inactive
COc1ccc(CN2CCN(Cc3ccco3)CC2)cc1OC	inactive
O=C1C(=Cc2ccco2)CCC1=Cc1ccco1	inactive
CCN(CC)c1ccc(NC(=O)CCN2C(=O)c3ccccc3S2(=O)=O)c(C)c1	inactive
Nc1cc(C(F)(F)F)ccc1N1CCOCC1	inactive
CCc1ccccc1NC(=S)NCC1CCN(c2ccc(OC)cc2)C1 (stereo not given)	inactive
Nc1ccc2nc(Cc3ccccc3)[nH]c2c1	inactive
Nc1ccc2c(c1)[nH]c(=O)c1cc(N)ccc12	inactive

Structure (SMILES)	outcome
CCN(CC)S(=O)(=O)c1ccc(N/N=C/c2ccc(O)cc2)nc1	inactive
O=C(c1ccc(Cl)c(S(=O)(=O)N2CCCCCC2)c1)N1CCN(c2ccc(O)cc2)CC1	inactive
CSc1nc(C)c2c(n1)N(c1ccc(O)cc1)CC2	inactive
CCN1CCN(c2ccc(N=Cc3ccccc3O)cc2)CC1	inactive
CC(=O)c1c(C)c(C)c2n1CCn1c(C)ccc1-2	inactive
CCN=C1S/C(=C\c2ccc(O)c(OCC)c2)C(=O)N1CC	inactive
CN1C(=O)/C(=C/c2ccc(C(=O)Nc3ccc(O)cc3C(=O)O)cc2)SC1=S	inactive
Cc1ccc(NCCCCO)cc1C	inactive
O=c1cc(-c2ccc(O)c(O)c2)oc2cc(O)c([C@@H]3O[C@H](CO)[C@@H](O)[C@H](O)[C@H]3O)c(O)c12	inactive
C/C(=N\NC(=O)c1cccc(N/N=C(\C)c2cc(O)ccc2O)c1)c1cc(O)ccc1O	inactive
Cn1c(=O)[nH]c(NCCc2ccc(O)cc2)c([N+](=O)[O-])c1=O	inactive
CC(=O)C1=C(O)C(=O)N(c2ccc(O)cc2)C1c1ccccc1[N+](=O)[O-] (stereo not given)	inactive
COc1cc(/C=N/NC(=O)c2cc[n+]([O-])cc2)ccc1O	inactive
O=C1C=CC(=O)N1c1ccccc1N1C(=O)C=CC1=O	inactive
CCS(=O)(=O)c1ccc2oc(=O)c(/C=C(\O)c3ccc(Cl)cc3)nc2c1	inactive
CN(C)CCCC1Sc2ccccc2Sc2ccccc21 (stereo not given)	inactive
Nc1cc([N+](=O)[O-])ccc1Nc1ccc(O)cc1	inactive
Cc1ccc(-n2c(=S)[nH]c3sc4c(c3c2=O)CCC4)cc1	inactive
COc1cc(/C(C)=N\NC(=O)CSc2nc3ccccc3n2C)ccc1O	inactive
CCN1CCN(CC(=O)Nc2nc3ccc(OC)cc3s2)CC1	inactive
CCC(=O)N1CCc2cc(S(=O)(=O)CCC(=O)NCc3ccc(C)cc3)ccc21	inactive
O=C(CCc1c[nH]c2ccccc12)NCCc1ccc(O)cc1	inactive
CCOc1ccc(CN2CCN(Cc3c[nH]c4ccccc34)CC2)cc1	inactive
Nc1nc2cc(S(=O)(=O)NC3=NCCCCC3)ccc2s1	inactive

Structure (SMILES)	outcome
Nc1nc(N)c2[nH]c(=S)[nH]c2n1	inactive
CN(CC(=O)NCc1ccncc1)S(=O)(=O)c1ccc(Cl)cc1	inactive
COC(=O)c1[nH]c2ccc(C)cc2c1NC(=O)Oc1ccccc1	inactive
COc1cccc(OC)c1OCCNC(C)(C)C	inactive
Nc1ccc(OCCc2ccccc2)cc1	inactive
CC(C)[C@H](N[C@@H](C)c1ccccc1)c1c(O)ccc2ccccc12	inactive
O=[N+]([O-])c1ccccc1OCCNCc1ccccc1	inactive
CCn1c(-c2ccccc2)csc1=Nc1ccc(O)cc1	inactive
O=c1[nH][nH]cc1C=Nc1cc(Cl)ccc1O	inactive
CN(C)/C=C1\NC(=S)N(c2ccccc2)C1=O	inactive
CCc1ccc(NC(=O)CNCc2ccc(OC)c(OC)c2)cc1	inactive
CCOc1ccccc1/C=c1\sc2ncnn2c1=O	inactive
Cn1c(=O)[nH]c(N)c(Br)c1=O	inactive
O=C(COc1ccccc1)NCC(=O)N/N=C/c1ccc(O)cc1O	inactive
O=Nc1ccc(NOC(=O)c2ccccc2)cc1	inactive
Nc1ccc2c(c1)Nc1ccccc1CC2	inactive
CCN1CCN(CCOc2ccccc2OCc2ccccc2)CC1	inactive
COc1cc(/C=N/NC(=O)C(C)n2nnc3ccccc32)ccc1O (stereo not given)	inactive
COc1cc(/C=N/Nc2ccc(C(=O)O)cc2)ccc1O	inactive
Oc1ccc(/C=N/Nc2ncnc3nc[nH]c23)cc1	inactive
COc1cc(/C=N/Nc2nc(N3CCCC3)nc(N3CCCC3)n2)ccc1O	inactive
Oc1ccc(/C=N/Nc2ncc(Cl)cc2Cl)cc1	inactive
COc1cc(/C=N/Nc2nc(C)cc(C)n2)ccc1O	inactive
O=C(O)C1CCCCC1C(=O)Nc1ccc(S(=O)(=O)N2CCOCC2)cc1 (stereo not given)	inactive

Structure (SMILES)	outcome
Cc1ccn2c(=S)[nH]nc2c1	inactive
Oc1cc(Br)ccc1C=Nc1ccc(N2CCCCC2)cc1	inactive
COc1ccccc1CNCC(=O)Nc1ccc(N(C)C)cc1	inactive
O=C(N/N=C/c1ccc(O)cc1)Nc1cccc2nsnc12	inactive
Cc1csc(=O)n1CC(=O)OC(C)C(=O)Nc1ccc(N(C)C)cc1 (stereo not given)	inactive
CCN(Cc1ccccc1)c1ccc(/C=N/N2CCOCC2)cc1	inactive
C=CCn1c(SCC(=O)Nc2ccc(O)cc2)nc2sc(CC)cc2c1=O	inactive
Brc1ccccc1OCCCCCN1CCOCC1	inactive
C=CCNC(=O)CN1CCN(C(c2ccccc2)c2ccccc2)CC1	inactive
COc1ccc(NC2CCCN(C(=O)c3ccc(C(C)=O)s3)C2)cc1 (stereo not given)	inactive
CN=c1scc(C)n1/N=C/c1ccc(O)cc1	inactive
Cc1cc(Br)cc(C=Nc2ccc(N3CCOCC3)cc2)c1O	inactive
O=C(c1cccc(Cl)c1)N1CCN(C2CCCCC2)CC1	inactive
Cc1c(Cl)cccc1NC(=S)Nc1ccc2[nH]c(=O)[nH]c2c1	inactive
Cc1ccc(OCCN2CCN(C)CC2)c([N+](=O)[O-])c1	inactive
O=C(CSc1nnnn1C1CC1)N1CCN(c2ccc(O)cc2)CC1	inactive
CCC(C)N1CCN(C(=O)c2cccs2)CC1 (stereo not given)	inactive
Oc1ccc(Nc2ncnc3c2oc2ccccc23)cc1	inactive
O=c1oc2ccccc2cc1-c1csc(Nc2ccc(O)cc2)n1	inactive
OC1CNc2c(ccc3ccccc23)C1 (stereo not given)	inactive
CC(CCN1CCN(CCO)CC1)c1ccccc1 (stereo not given)	inactive
OCCN1CCN(Cc2ccc3ccccc3c2)CC1	inactive
O=[N+]([O-])c1ccc(N2CCN(CCOCCO)CC2)c([N+](=O)[O-])c1	inactive
COc1ccc(OCCOCCN2CCN(C)CC2)cc1	inactive
